High-throughput results as filed in PubChem.
Compounds with a hit are over-represented: about 2.4% of the library has one in this group of screens.
D2 antag: antagonists of human D2 dopamine receptor; P14416; HEK293 TREx D2 cells, calcium flux, dopamine EC80; inhibition, % at 10 µM; 340,000 tested, 2% active; AID 485344; in the data active means inhibition above about 30%; inactive means below that, where a call was filed
Target sequence (P14416 whole entry, looked up): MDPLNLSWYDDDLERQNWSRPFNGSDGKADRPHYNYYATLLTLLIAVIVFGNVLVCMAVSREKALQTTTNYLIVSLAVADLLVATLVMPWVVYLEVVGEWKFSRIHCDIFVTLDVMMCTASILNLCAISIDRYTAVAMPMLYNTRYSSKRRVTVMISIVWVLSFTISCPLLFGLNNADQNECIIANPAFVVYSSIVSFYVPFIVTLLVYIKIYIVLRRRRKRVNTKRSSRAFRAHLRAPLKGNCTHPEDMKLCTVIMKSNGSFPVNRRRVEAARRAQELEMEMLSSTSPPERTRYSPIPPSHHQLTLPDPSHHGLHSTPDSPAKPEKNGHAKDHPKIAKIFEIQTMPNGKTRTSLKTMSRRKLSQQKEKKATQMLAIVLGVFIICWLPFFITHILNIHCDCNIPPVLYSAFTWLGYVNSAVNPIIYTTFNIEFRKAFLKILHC
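Compounds are added to dye-loaded, induced HEK293 T-REx cells coupled to calcium release via D2; after a 3 min kinetic read an EC80 dopamine stimulus is given and fluorescence is recorded for 3 more min.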
D2 ag-1: activates the human D2 dopamine receptor | P14416 | 360,000 tested, 0.084% active | AID 624465 | activation, % (concentration not given with the values) | DiscoveRx PathHunter D2 beta-arrestin, luminescence, 90 min; 100% = 57 uM dopamine signal; in the data active means activation above about 40%
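Agonist mode: compounds alone added to overnight-plated D2 PathHunter cells for 90 min at 37 C, with 57 uM final dopamine (EC100) defining full response. Beta-arrestin recruitment detected by chemiluminescent reagent, read after 1 h at ambient temperature.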
D2 ag-2: D2 dopamine receptor (human) agonism | P14416 | HEK293 T-REx D2 cells, calcium flux agonist mode | activation, % at 2 µM | 340,000 tested, 0.53% active;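 active means activation over 3 SD above normal in the single-dose calcium agonist read, cut at about 30% in these data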
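Calcium-flux readout, 1 cycle/sec over 180 s following compound pin transfer, in inducible HEK293 Trex D2 cells (force-coupled); dopamine controls included. Positive calcium responses during this window marked compounds as potential agonists.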
D2 PAM-1: D2 dopamine receptor (human) potentiation | HEK293 T-REx D2, calcium flux, EC20 dopamine potentiation | potentiation, % at 10 µM | 340,000 tested, 0.34% active;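 active means potentiation over 3 SD above the plate norm, cut at about 30% in these data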
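Cells plated with tetracycline inducer and held overnight at 30 C; calcium dye loaded 30–90 min at room temperature; baseline taken, compound added and read 180 s; EC20 dopamine then added and read 180 s.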
D2 PAM-2: human D2 receptor positive allosteric modulation; P14416; DiscoveRx D2 beta-arrestin cells, luminescence, 90 min; 100% = 57 uM dopamine signal; potentiation, % (test concentration not listed); 360,000 tested, 0.23% active; in the data active means potentiation above about 50%
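PathHunter beta-arrestin assay in DiscoveRx D2 cells. Compounds were added with an EC20 of dopamine (50 nM final) for 90 min at 37 deg C. Luminescence was read 1 h after detection reagent, with 57 uM dopamine as the EC100 control.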
Large screens that a line does not name were inactive.

COc1ccc(Cl)cc1NC(=S)NCCc1ccc(F)cc1	D2 antag 39.6
Cc1ccc(N(CC(=O)NC2CCCCCC2)S(=O)(=O)c2c(C)nn(C)c2C)cc1	none
COc1cc(OC)nc(Oc2cccc(C(F)(F)F)c2)n1	none
COc1ccc(-c2c(-c3cc(OC)cc(OC)c3)n(C)c3ccc(-c4cnc(N)nc4)cc23)cc1	none (no result: D2 antag, D2 ag-2, D2 PAM-1)
CCN1CCN(P2(=O)C=C(c3ccccc3)OC(c3ccccc3)=C2)CC1	D2 antag 84
Cc1oc(-c2cccc(Cl)c2)nc1CSc1nc2ncccc2[nH]1	none (no result: D2 antag, D2 ag-1, D2 PAM-2)
Cc1oc(-c2ccc(Cl)cc2)cc1C(=O)NC1CCN(Cc2ccccc2)CC1	D2 antag 58
CC1CCN(c2nc3c(-c4cccc(Br)c4)nnn3c3ccccc23)CC1	none (no result: D2 antag, D2 ag-1, D2 PAM-2)
COc1ccccc1-c1cc(C(=O)N/N=C/c2ccc(C)s2)c2ccccc2n1	D2 antag 48
COc1cccc(CNc2cnc3ccccc3c2)c1O	none
COc1ccc2c(n1)Sc1nc3ccccc3nc1N2	D2 antag 49, D2 ag-2 92
C/C=C/C(=O)OCC(=O)Nc1cccc(Br)c1	none
O=C(Cc1ccc(Cl)cc1)Nc1ccc2oc(=O)ccc2c1	none
O=C(N1CCCCC1)N1CCN(S(=O)(=O)c2ccccc2)CC1	D2 PAM-1 70.0
O=C(NN1CCN(Cc2ccccc2)CC1)c1ccc(Cl)cc1	D2 antag 67
Cc1c(C(=O)N2CCN(S(=O)(=O)c3ccccc3)CC2)oc2ccccc12	D2 antag 34.4
O=C(CCN1CCN(Cc2ccccc2)CC1)Nc1ccc(OCc2ccccc2)cc1	D2 antag 42
Cc1ccccc1NCC(=O)N/N=C/C(Br)=C/c1ccccc1	D2 PAM-1 32.5
O=C(Nc1ccccc1)c1ccc(-c2ccccc2Cl)o1	none
CCOC(=O)C1CCN(CC(O)COc2ccc(C(C)(C)C)cc2)CC1 (configuration not stated)	D2 ag-1 inconclusive
Nc1cc(-c2ccccc2)ccc1O	D2 ag-1 inconclusive, D2 PAM-2 98
O=C(CN1CCN(c2ccc(O)cc2)CC1)N1CCc2ccccc21	D2 antag 40
CCc1ccc(-c2cc(C)no2)cc1S(=O)(=O)NCCN1CCC(C)CC1	none
COc1cc(/C=N/NC(=O)c2ccc(CN3c4cccc5cccc(c45)S3(=O)=O)cc2)cc(OC)c1O	none
O=C(Nc1ccc(Cl)cc1C(F)(F)F)C(Sc1nnc(-c2cccs2)o1)c1ccccc1 (configuration not stated)	none
CCNc1nc(NC(C)C)nc(OCCOC(=O)Nc2ccccc2)n1	none
O=C(Nc1ccc2c(c1)CCCN2C(=O)c1ccco1)c1cc([N+](=O)[O-])ccc1Cl	D2 PAM-2 56
O=C(Nc1ccccc1)c1ccccc1CCc1ccccc1	D2 antag 32
COc1ccc2nc(N(CCN(C)C)C(=O)/C=C/c3cccs3)sc2c1	none
COc1ccc(C2C(O)C(c3c[nH]c4ccccc34)=NN2C(=O)CCl)cc1 (configuration not stated)	D2 antag 32
O=C(CCN1CCCCCC1)Nc1cccc(F)c1	none
O=C1/C(=C\c2ccco2)SC(=S)N1c1ccccc1	D2 antag 47
CC(C)C(NS(=O)(=O)c1ccc2c(c1)oc(=O)n2C)C(=O)N1CCN(C2CCCCC2)CC1 (configuration not stated)	D2 antag 31
O=C1C2CCCCN2C(=O)N1CCCN1CCN(c2ccc(F)cc2)CC1 (configuration not stated)	none
COc1cc(/C=C2\SC(c3ccc(C)cc3)=NC2=O)ccc1O	D2 antag 32
Cc1noc(C)c1CSc1nc2sc(C)c(C)c2c(=O)n1-c1ccccc1	none
CC(C)[C@H](NC(=O)Nc1ccccc1F)C(=O)O	none
C=CCC(NCc1ccccc1)c1ccco1 (configuration not stated)	D2 PAM-1 40.7
COC(CNc1ccc([N+](=O)[O-])c(NCC(OC)OC)c1C#N)OC	none
CSc1ccc(C#N)cc1NC(=O)c1ccccc1C	D2 antag 51
Cn1nnnc1SCC(=O)Nc1ccc(Cl)c(S(=O)(=O)N2CCOCC2)c1	none
Cc1ccc(C(NC(N)=O)c2ccccc2)cc1 (configuration not stated)	D2 antag 40
Nc1ccc(/C=C/C(=O)c2cccs2)cc1	D2 antag 59.6
O=C(COC(=O)CCNS(=O)(=O)c1ccccc1)Nc1ccc(OC(F)F)cc1	D2 antag 50
Cc1ccc(NC(=O)c2nc[nH]c2C(=O)NC2CCN(C(=O)OC(C)(C)C)CC2)cc1	none (no result: D2 antag, D2 ag-2, D2 PAM-1)
CCOc1ccc(N2CC(C(=O)Nc3ccccc3F)CC2=O)cc1 (configuration not stated)	D2 antag 34
COc1cccc(CC(=O)OC(C)C(=O)NCc2ccc3c(c2)OCO3)c1 (configuration not stated)	D2 antag 55
N#CC1=C(SCC(=O)NC2CC2)NC(=O)C(C#N)C12CCCCC2 (configuration not stated)	none
O=C(CCNS(=O)(=O)c1ccc2c(c1)CCC(=O)N2)Nc1ccc2c(c1)OCCO2	none
COc1cc(C(O)CO)ccc1OS(=O)(=O)O (configuration not stated)	none
O=C(C1CCCO1)N1CCN(C(=S)Nc2ccccc2)CC1 (configuration not stated)	none
CC(=O)c1cccc(N(CC(=O)Nc2ccccc2F)S(C)(=O)=O)c1	D2 antag 46
O=C(COc1ccc(S(=O)(=O)NC2CCCCC2)cc1)NC1CC1	none
CC(=O)c1ccc2c(c1)C1C=CCC1C(c1ccc(S(=O)(=O)N3CCOCC3)cc1)N2 (configuration not stated)	D2 PAM-2 61
O=C(O)C(Cc1ccccc1)N1C(=O)c2ccccc2C1=O (configuration not stated)	none
CN(c1ccccc1C(=O)Nc1cccnc1)S(C)(=O)=O	none
Cc1ccccc1C(=O)NN1CCOCC1	none
O=C(O)/C(=C\c1ccc(Cl)c([N+](=O)[O-])c1)c1ccc(S(=O)(=O)N2CCCC2)s1	none
c1ccc2c(c1)OCC(CNCC1COc3ccccc3O1)O2 (configuration not stated)	D2 antag 64, D2 ag-2 37
CN(c1ccccc1)S(=O)(=O)c1cccc(NC(=O)CN2CCc3ccccc3C2)c1	D2 antag 33, D2 ag-1 inconclusive
